Assay results published in PubChem BioAssay AID652180 (National Center for Advancing Translational Sciences (NCATS), 2013).
Records with an inconclusive call do not appear. Where a call stands in place of a potency, no number is given. Calls of active or inactive are those of the source. The call rests on the fitted dose curve; in most records, active means well fitted inhibition curve with a large enough effect; inconclusive means small, poorly fitted or top-dose-only effect; inactive means no such curve, though single readings can be large or run the other way.

Experiment: qHTS Assay for Lipid Storage Modulators: 3T3L1 Assay against Probe and Analogs
Conditions: 3T3-L1 lipid droplets, BODIPY imaging, oleic acid, 18-24 h; series mostly up to 46.1 µM
From the text: Storing lipids as a reservoir for energy or the anabolism of elementary metabolites is a common feature of probably all cells and is conserved from bacteria to humans. The universal cellular lipid storage organelle is the so-called lipid storage droplet (LD). Although ubiquitous, LDs share a simple structure composed of a hydrophobic core that harbors the storage lipids, which is shielded by a droplet-specific phospholipid monolayer to which proteins are attached. The current model of LD biogenesis involves an incorporation of the lipid core into the membrane leaflets of the endoplasmic reticulum (ER) followed by a subsequent budding-like maturation of a LD, which ultimately pinches off. Once released, LD volume can increase by localized lipogenesis or fusion of existing droplets. Storage lipids are re-mobilized enzymatically by lipase activity. Lipase regulation in the adipocyte is heavily studied and involves multiple components including catecholamine signaling, the LD-associated proteins Perilipin and comparative gene identification-58 (CGI-58) and at least two lipases named hormone sensitive lipase (HSL) and adipocyte triglyceride lipase (ATGL). LD regulation outside of the adipocyte is poorly understood and only few components are known. However, there is an urgent need to learn more about ectopic fat depots as mislocalized storage of lipids, for example in the liver or muscle, is an eminent health problem associated with insulin resistance or the metabolic syndrome. We developed a laser-scanning cytometer assay to enable 1,536-well screening and combined the results of the small molecules screen with an RNAi database based on lipid storage. In this assay we tested analogs of the probe against a mammalian cell line (3T3L1), to see if these small molecules could disrupt lipid storage. NIH Molecular Libraries Probe Production Centers Network [MLPCN] NIH Chemical Genomics Center [NCGC] MLPCN Grant: MH085686 Assay Submitter (PI): Mathias Beller, Max-Planck-Institut fur Biophysikalische Chemie
3T3L1 cells were obtained from ATCC (CL-173). 4 uL of cells at 1.25 X 105 cell/mL were dispensed into 1536 well Poly-D-Lysine coated black with clear bottom imaging plates (Corning, #7356) to obtain 500 cells/well, and cultured at 37 °C, 95% humidity, and 5% CO2 overnight. The culture medium used was OPTI-MEM containing 5% fetal bovine serum (FBS). Triacsin C (Sigma-Aldrich T-4540), an inhibitor of long-chain fatty acyl CoA synthetase that blocks synthesis of triglycerides, was used as a positive control for lipid under-storage. A total of 23 nL of compounds dissolved in DMSO at different concentrations were transferred to the assay plates using a Kalypsys 1536-pin tool, the final DMSO concentration was 0.46%. One microliter of oleic acid at 400 uM (Calbiochem, #4954) was added to induce lipid droplet formation in the cells, and the plates were lidded. After 18-24 hours of incubation at 37 °C, 95% humidity, and 5% CO2, cells were fixed (8 % paraformaldehyde in PBS, 30 min, room temperature), washed three times with PBS, then stained for lipid droplet and nucleus using 4uL of PBS solution containing BODIPY lipid dye 493/503 (1:2000 dilution, Life Technologies, #3922) and Hoechst 33342 (1:1000, Life Technologies, #H3570) with Washer dispenser EL406(Biotek). Images were acquired using InCell 2000 (GE). Number of cells, number of lipids and sizes of lipids were analysis using GE Investigator software.
With `CCOc1ccc(CCNC(=O)c2cc3sccc3n2CC=C(C)C)cc1OCC` the Potency was 833 nM (active).
In the case of `Cc1ccc(NC(=O)c2ccc(CN3CCN(C)CC3)cc2)cc1Nc1nc(-c2cccnc2)cs1`, the Potency is reported as “inactive”.
With `C[C@@H](NCCCc1cccc(C(F)(F)F)c1)c1cccc2ccccc12` the Potency was “inactive”.
In the case of `CCOC(=O)C1CCN(C(=O)C(C)(C)NC(=O)Nc2ccc(N)cc2)CC1`, the Potency is reported as “inactive”.
For `CCOC(=O)C1CCN(C(=O)C(C)(C)NC(=O)Nc2ccc(F)c(F)c2)CC1`, the Potency was “inactive”.
For `CCOc1ccc(CCNC(=O)c2cc3sccc3n2CCN2CCN(C)CC2)cc1OCC`, the Potency was 1320 nM (active).
For `CCOc1ccc(CCNC(=O)c2ccc3[nH]ccc3c2)cc1OCC`, the Potency was “inactive”.
With `CCOc1ccc(CCNC(=O)c2ccc(N3N=C(C)CC3=O)cc2)cc1OCC` the Potency was “inactive”.
With `CCOc1ccc(CCNC(=O)c2cc3sccc3n2Cc2ccccn2)cc1OCC` the Potency was 23.5 nM (active).
For `O=C(NC1CCCc2c1cnn2-c1ccc(O)cc1)c1ccccn1` (stereo not given), the Potency was “inactive”.
In the case of `CCOc1ccc(CCNC(=O)C2=C(C)OCCO2)cc1OCC`, the Potency is reported as “inactive”.
In the case of `CCOC(=O)C1CCN(C(=O)C(C)(C)NC(=O)Nc2ccc(OC)c(Cl)c2)CC1`, the Potency is reported as “inactive”.
With `O=C(NCCc1ccc(O)c(O)c1)c1cc2sccc2n1Cc1ccccc1` the Potency was “inactive”.
In the case of `CCOC(=O)C1CCN(C(=O)C(C)(C)NC(=O)Nc2cccc(C(=O)OC)c2)CC1`, the Potency is reported as “inactive”.
For `CCOc1ccc(CCNC(=O)c2cc3ccccc3n2Cc2ccc(Cl)c(F)c2)cc1OCC`, the Potency was 18.7 nM (active).
In the case of `O=C(NCCc1ccc2c(c1)OCO2)c1cc2sccc2n1Cc1ccccc1`, the Potency is reported as “inactive”.
In the case of `CCOC(=O)C1CCN(C(=O)C2(NC(=O)Nc3ccccc3Cl)CC2)CC1`, the Potency is reported as “inactive”.
In the case of `O=C(c1cc2sccc2n1Cc1ccccc1)N(CCc1ccc(O)c(O)c1)Cc1ccccc1`, the Potency is reported as “inactive”.
For `CN(C)Cc1ccc(-c2nc3cccc4c3n2CCNC4=O)cc1`, the Potency was “inactive”.
In the case of `Cc1cc(SCc2sc(-c3ccc(C(F)(F)F)cc3)nc2C)ccc1OCC(=O)O`, the Potency is reported as “inactive”.
For `CCOC(=O)C1CCN(C(=O)C(C)(C)NC(=O)Nc2ccc3sccc3c2)CC1`, the Potency was “inactive”.
With `COc1nc(-c2ccc3c(c2)OCO3)n(-c2ccc(NC(=O)CSc3ccccc3)cc2)n1` the Potency was “inactive”.
With `O=C(NC1CCCc2c1cnn2-c1ccc(F)cc1F)c1ccncc1` (stereo not given) the Potency was “inactive”.
With `CN(C)CC(=O)NC1CCCc2c1cnn2-c1ccc(F)cc1F` (stereo not given) the Potency was “inactive”.
For `O=C(O)CCc1ccc(NCc2cccc(Oc3ccccc3)c2)cc1`, the Potency was “inactive”.
In the case of `CCOC(=O)C1CCN(C(=O)C(C)(C)NC(=O)Nc2cccc(-c3csc(C)n3)c2)CC1`, the Potency is reported as “inactive”.
In the case of `O=C(NC1CCCc2c1cnn2-c1ccc(F)cc1F)c1ccc(C(=O)c2ccccc2)cc1` (stereo not given), the Potency is reported as “inactive”.
With `O=C(NC1CCCc2c1cnn2-c1ccc(F)cc1F)c1ccc(C2(C(F)(F)F)N=N2)cc1` (stereo not given) the Potency was “inactive”.
With `CCOC(=O)C1CCN(C(=O)C(C)(C)NC(=O)Nc2ccc3c(c2)CCC3)CC1` the Potency was “inactive”.
In the case of `COc1cc(C)c(Sc2cnc(NC(=O)c3ccc(CNC(C)C(C)(C)C)cc3)s2)cc1C(=O)N1CCN(C(C)=O)CC1` (stereo not given), the Potency is reported as 3320 nM (active).
With `O=C(NC1CCCc2c1cnn2-c1ccc(F)cc1F)c1ccccc1` (stereo not given) the Potency was “inactive”.
For `O=C(NCCc1ccc2c(c1)OCO2)c1cc2sccc2[nH]1`, the Potency was “inactive”.
With `CCOc1ccc(CCNC(=O)c2cc3sccc3n2C)cc1OCC` the Potency was “inactive”.
With `CCOc1ccc(CCNC(=O)c2cc3sccc3[nH]2)cc1OCC` the Potency was 4690 nM (active).
In the case of `CC(C)(C)OC(=O)NCCOCCOCCOCCn1ncc2c1CCCC2NC(=O)c1ccccn1` (stereo not given), the Potency is reported as “inactive”.
For `CCn1c(C(=O)NCCc2ccc(OC)c(OC)c2)cc2sccc21`, the Potency was “inactive”.
With `CC1=C(C(=O)NC2CCCc3c2cnn3-c2ccc(F)cc2F)OCCO1` (stereo not given) the Potency was “inactive”.
For `O=C(NC1CCCc2c1cnn2-c1ccc(F)cc1F)c1ccn[nH]1` (stereo not given), the Potency was “inactive”.
In the case of `CCOC(=O)C1CCN(C(=O)C(C)(C)NC(=O)Nc2ccc(CN3CCOCC3)cc2)CC1`, the Potency is reported as “inactive”.
With `CCOC(=O)C1CCN(C(=O)C(C)(C)NC(=O)Nc2ccc([N+](=O)[O-])cc2)CC1` the Potency was “inactive”.
